Measured values as given in PubChem BioAssay (EPA / NIEHS).
The source made the active and inactive calls. The calls were made as follows: active = hit-call score of the fitted dose curve at least 0.9, where 1 is the maximum; inactive = score below 0.9.

What was measured:
[1] = CEETOX_H295R_PROG: CeeTox H295R High-throughput Steroidogenesis Assay for Progesterone (PROG) (AID 2283442); details: actives raise or lower the signal;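 as to AC50: human H295R adrenal cells primed with 10 µM forskolin before dosing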
Outline: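 Progesterone secreted by human H295R cells was measured by LC-MS/MS following 48 h chemical exposure at 0.1% DMSO, preceded by 48 h forskolin (10 uM) stimulation. Same-well MTT viability; cytotoxic concentrations diluted 10- or 100-fold and retested.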

[2] = read-out: Tumor necrosis factor receptor superfamily member 6 (Homo sapiens) (UniProt P25445); experiment: LTEA_HepaRG_FAS: Life Technologies and Expression Analysis (LTEA) Assay for Fas cell surface death receptor (FAS) using HepaRG (AID 2283447); details: mRNA level, 48 h; actives raise or lower the signal
Outline: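 Differentiated HepaRG cells in serum-free induction medium were exposed 48 h to 8 half-log concentrations up to 100 uM in 0.5% DMSO, in duplicate. FAS mRNA was measured by qRT-PCR normalised to ACTB, GAPDH and POLR2A; bidirectional fit versus DMSO.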

[3] = read-out: Fatty acid synthase (Homo sapiens) (UniProt P49327); experiment: LTEA_HepaRG_FASN: Life Technologies and Expression Analysis (LTEA) Assay for Fatty Acid Synthase (FASN) using HepaRG (AID 2283448); details: mRNA level, 48 h; actives raise or lower the signal
Outline: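 Differentiated human HepaRG cells were exposed for 48 h in serum-free induction medium to eight half-log concentrations up to 100 uM in 0.5% DMSO, in duplicate. FASN mRNA was quantified by TaqMan qRT-PCR, normalized to ACTB/GAPDH/POLR2A, and fitted bidirectionally against DMSO.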

[4] = read-out: Cyclin Dependent Kinase Inhibitor 1A (CDKN1A), CDKN1A (gene 1026); experiment: LTEA_HepaRG_CDKN1A: Life Technologies and Expression Analysis (LTEA) Assay for Cyclin Dependent Kinase Inhibitor 1A (CDKN1A) using HepaRG (AID 2283450); details: mRNA level, 48 h; actives raise or lower the signal
Outline: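 Expression quantified by Fluidigm qRT-PCR with ACTB, GAPDH and POLR2A normalization, fitted bidirectionally against 0.5% DMSO. Cells: HepaRG, plated 48 h then treated 48 h in serum-free induction medium, top concentration 100 uM with half-log dilutions.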

[5] = read-out: Cyclin D1 (CCND1), CCND1 (gene 595); experiment: LTEA_HepaRG_CCND1: Life Technologies and Expression Analysis (LTEA) Assay for Cyclin D1 (CCND1) using HepaRG (AID 2283451); details: mRNA level, 48 h; actives raise or lower the signal;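 as to AC50: TaqMan qRT-PCR transcript level normalised to ACTB GAPDH and POLR2A housekeeping genes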
Outline: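 Expression of CCND1 was quantified by qRT-PCR on Fluidigm arrays using ACTB, GAPDH and POLR2A as reference genes. HepaRG cultures, plated 48 h beforehand, were dosed for 48 h at up to 100 uM (half-log, 8 points) in 0.5% DMSO.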

[6] = read-out: catalase (CAT), CAT (gene 847); experiment: LTEA_HepaRG_CAT: Life Technologies and Expression Analysis (LTEA) Assay for catalase (CAT) using HepaRG (AID 2283452); details: mRNA level, 48 h; actives raise or lower the signal;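 as to AC50: TaqMan qRT-PCR signal normalized to ACTB GAPDH and POLR2A housekeeping genes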
Outline: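 HepaRG cells in serum-free induction medium, 0.5% DMSO vehicle, exposed 48 h in duplicate over 8 half-log concentrations from 100 uM. CAT mRNA measured by qRT-PCR, normalized to ACTB, GAPDH, POLR2A; bidirectional fit versus DMSO.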

[7] = read-out: flavin-containing dimethylaniline monooxygenases 3 (FMO3), FMO3 (gene 2328); experiment: LTEA_HepaRG_FMO3: Life Technologies and Expression Analysis (LTEA) Assay for flavin-containing dimethylaniline monooxygenases 3 (FMO3) using HepaRG (AID 2283453); details: mRNA level, 48 h; actives raise or lower the signal
Outline: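 HepaRG, 48 h exposure, 8-pt half-log series from 100 uM, 0.5% DMSO vehicle, duplicates; FMO3 transcript by Fluidigm TaqMan qRT-PCR, housekeeping-normalized; gain/loss fit vs DMSO.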

[8] = read-out: Cytochrome P450 (CYP1A1), CYP1A1 (gene 1543); experiment: LTEA_HepaRG_CYP1A1: Life Technologies and Expression Analysis (LTEA) Assay for Cytochrome P450 (CYP1A1) using HepaRG (AID 2283454); details: mRNA level, 48 h; actives raise or lower the signal
Outline: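 CYP1A1 transcript levels measured by Fluidigm qRT-PCR against three housekeeping genes, 48 h after chemical dosing of human HepaRG cells (highest concentration 100 uM, half-log steps, 0.5% DMSO vehicle). Gain or loss of signal fitted relative to DMSO.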

[9] = read-out: CFLAR gene, CFLAR (gene 8837); experiment: LTEA_HepaRG_CFLAR: Life Technologies and Expression Analysis (LTEA) Assay for CFLAR gene using HepaRG (AID 2283455); details: mRNA level, 48 h; actives raise or lower the signal
Outline: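 Differentiated HepaRG cells in serum-free induction medium were exposed 48 h in duplicate to eight half-log concentrations up to 100 uM in 0.5% DMSO; mRNA measured by TaqMan qRT-PCR, normalized to ACTB, GAPDH, POLR2A; bidirectional fitting versus DMSO.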

[10] = read-out: Forkhead box O1 (FOXO1), FOXO1 (gene 2308); experiment: LTEA_HepaRG_FOXO1: Life Technologies and Expression Analysis (LTEA) Assay for Forkhead box O1 (FOXO1) using HepaRG (AID 2283456); details: mRNA level, 48 h; actives raise or lower the signal
Outline: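 Differentiated HepaRG cells, in serum-free induction medium with 0.5% DMSO, exposed 48 h in duplicate to 8-point half-log series from 100 uM. FOXO1 mRNA measured by TaqMan qRT-PCR, normalized to ACTB, GAPDH, POLR2A; bidirectional fit versus DMSO.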

[11] = read-out: growth arrest and DNA damage 45 (GADD45A), GADD45A (gene 1647); experiment: LTEA_HepaRG_GADD45A: Life Technologies and Expression Analysis (LTEA) Assay for growth arrest and DNA damage 45 (GADD45A) using HepaRG (AID 2283458); details: mRNA level, 48 h; actives raise or lower the signal
Outline: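 Differentiated HepaRG cells were exposed in duplicate for 48 h in serum-free induction medium to 8-point half-log concentrations up to 100 uM in 0.5% DMSO. GADD45A mRNA was measured by TaqMan qRT-PCR, normalized to ACTB, GAPDH and POLR2A, with bidirectional fitting versus DMSO.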

[12] = read-out: Forkhead box O3 (FOXO3), FOXO3 (gene 2309); experiment: LTEA_HepaRG_FOXO3: Life Technologies and Expression Analysis (LTEA) Assay for Forkhead box O3 (FOXO3) using HepaRG (AID 2283459); details: mRNA level, 48 h; actives raise or lower the signal
Outline: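 Differentiated human HepaRG cells, 48 h post-plating, exposed in duplicate for 48 h in serum-free induction medium; 8-point half-log series from 100 uM in 0.5% DMSO. FOXO3 mRNA by TaqMan qRT-PCR, normalized to ACTB/GAPDH/POLR2A; bidirectional fit versus DMSO.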

[13] = read-out: ABC Transporter (ABCB1), ABCB1 (gene 5243); experiment: LTEA_HepaRG_ABCB1: Life Technologies and Expression Analysis (LTEA) Assay for ABC Transporter (ABCB1) using HepaRG (AID 2283460); details: mRNA level, 48 h; actives raise or lower the signal
Outline: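 HepaRG cells exposed in duplicate for 48 h in serum-free induction medium to eight half-log concentrations up to 100 uM in 0.5% DMSO. ABCB1 mRNA quantified by qRT-PCR, normalised to ACTB, GAPDH and POLR2A; fitted bidirectionally versus DMSO.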

[14] = read-out: growth arrest and DNA damage 45 (GADD45B), GADD45B (gene 4616); experiment: LTEA_HepaRG_GADD45B: Life Technologies and Expression Analysis (LTEA) Assay for growth arrest and DNA damage 45 (GADD45B) using HepaRG (AID 2283461); details: mRNA level, 48 h; actives raise or lower the signal
Outline: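 Transcript level quantified by Fluidigm TaqMan qRT-PCR with three housekeeping genes for normalization, analyzed for up- or down-regulation against 0.5% DMSO. HepaRG cultures dosed 48 h at eight half-log concentrations up to 100 uM, duplicates.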

[15] = read-out: ABC Transporter (ABCC3), ABCC3 (gene 8714); experiment: LTEA_HepaRG_ABCC3: Life Technologies and Expression Analysis (LTEA) Assay for ABC Transporter (ABCC3) using HepaRG (AID 2283462); details: mRNA level, 48 h; actives raise or lower the signal
Outline: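 Transcript level by TaqMan qRT-PCR, normalised to three housekeeping genes, fitted in both directions relative to vehicle. Chemicals tested in duplicate at eight half-log concentrations up to 100 uM for 48 h on HepaRG cells (0.5% DMSO).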

[16] = read-out: ABC Transporter (ABCC2), ABCC2 (gene 1244); experiment: LTEA_HepaRG_ABCC2: Life Technologies and Expression Analysis (LTEA) Assay for ABC Transporter (ABCC2) using HepaRG (AID 2283464); details: mRNA level, 48 h; actives raise or lower the signal
Outline: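 Endpoint is ABCC2 transcript level from qRT-PCR, normalized to three housekeeping genes and fitted bidirectionally relative to DMSO. Human HepaRG cells received test chemical for 48 h at up to 100 uM (8 points, half-log steps, 0.5% DMSO), duplicate wells.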

[17] = read-out: Broad substrate specificity ATP-binding cassette transporter ABCG2 (Homo sapiens) (UniProt Q9UNQ0); experiment: LTEA_HepaRG_ABCG2: Life Technologies and Expression Analysis (LTEA) Assay for ABC Transporter (ABCG2) using HepaRG (AID 2283465); details: mRNA level, 48 h; actives raise or lower the signal
Outline: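 Differentiated HepaRG cells were exposed for 48 h in serum-free induction medium to 8 half-log concentrations, top 100 uM, in 0.5% DMSO. ABCG2 mRNA was measured by qRT-PCR, normalized to ACTB, GAPDH and POLR2A, with bidirectional fitting versus DMSO.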

[18] = read-out: Cyclin D2 (CCND2), CCND2 (gene 894); experiment: LTEA_HepaRG_CCND2: Life Technologies and Expression Analysis (LTEA) Assay for Cyclin D2 (CCND2) using HepaRG (AID 2283449); details: mRNA level, 48 h; actives raise or lower the signal;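 also: CCND2 transcript measured by TaqMan qRT-PCR and normalised to three housekeeping genes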
Outline: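 Chemicals in 0.5% DMSO, eight half-log concentrations from 100 uM top, were applied in duplicate for 48 h to human HepaRG cells in serum-free induction medium. CCND2 mRNA by TaqMan qRT-PCR, normalised to ACTB/GAPDH/POLR2A; bidirectional fit versus DMSO.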

Measured: AC50

Broad substrate specificity ATP-binding cassette transporter ABCG2 (Homo sapiens), sequence (Q9UNQ0 whole entry, looked up): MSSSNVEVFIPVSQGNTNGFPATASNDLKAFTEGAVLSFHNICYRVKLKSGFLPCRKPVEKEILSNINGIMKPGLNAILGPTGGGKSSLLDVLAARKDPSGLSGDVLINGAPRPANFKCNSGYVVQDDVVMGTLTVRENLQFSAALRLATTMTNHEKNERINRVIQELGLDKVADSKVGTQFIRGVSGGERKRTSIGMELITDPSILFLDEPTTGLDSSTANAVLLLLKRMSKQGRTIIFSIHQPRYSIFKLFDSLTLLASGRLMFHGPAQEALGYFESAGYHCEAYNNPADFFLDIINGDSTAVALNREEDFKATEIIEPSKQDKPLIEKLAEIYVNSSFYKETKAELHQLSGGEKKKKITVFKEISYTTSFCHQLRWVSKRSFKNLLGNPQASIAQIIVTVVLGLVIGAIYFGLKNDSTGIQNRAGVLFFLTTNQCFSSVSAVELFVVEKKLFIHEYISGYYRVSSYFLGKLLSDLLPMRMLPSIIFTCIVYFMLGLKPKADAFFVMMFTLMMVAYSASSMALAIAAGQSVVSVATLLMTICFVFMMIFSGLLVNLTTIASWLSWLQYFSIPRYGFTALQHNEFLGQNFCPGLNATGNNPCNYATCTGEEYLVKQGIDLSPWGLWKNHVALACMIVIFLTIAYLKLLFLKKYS
Fatty acid synthase (Homo sapiens), sequence (P49327 whole entry, looked up): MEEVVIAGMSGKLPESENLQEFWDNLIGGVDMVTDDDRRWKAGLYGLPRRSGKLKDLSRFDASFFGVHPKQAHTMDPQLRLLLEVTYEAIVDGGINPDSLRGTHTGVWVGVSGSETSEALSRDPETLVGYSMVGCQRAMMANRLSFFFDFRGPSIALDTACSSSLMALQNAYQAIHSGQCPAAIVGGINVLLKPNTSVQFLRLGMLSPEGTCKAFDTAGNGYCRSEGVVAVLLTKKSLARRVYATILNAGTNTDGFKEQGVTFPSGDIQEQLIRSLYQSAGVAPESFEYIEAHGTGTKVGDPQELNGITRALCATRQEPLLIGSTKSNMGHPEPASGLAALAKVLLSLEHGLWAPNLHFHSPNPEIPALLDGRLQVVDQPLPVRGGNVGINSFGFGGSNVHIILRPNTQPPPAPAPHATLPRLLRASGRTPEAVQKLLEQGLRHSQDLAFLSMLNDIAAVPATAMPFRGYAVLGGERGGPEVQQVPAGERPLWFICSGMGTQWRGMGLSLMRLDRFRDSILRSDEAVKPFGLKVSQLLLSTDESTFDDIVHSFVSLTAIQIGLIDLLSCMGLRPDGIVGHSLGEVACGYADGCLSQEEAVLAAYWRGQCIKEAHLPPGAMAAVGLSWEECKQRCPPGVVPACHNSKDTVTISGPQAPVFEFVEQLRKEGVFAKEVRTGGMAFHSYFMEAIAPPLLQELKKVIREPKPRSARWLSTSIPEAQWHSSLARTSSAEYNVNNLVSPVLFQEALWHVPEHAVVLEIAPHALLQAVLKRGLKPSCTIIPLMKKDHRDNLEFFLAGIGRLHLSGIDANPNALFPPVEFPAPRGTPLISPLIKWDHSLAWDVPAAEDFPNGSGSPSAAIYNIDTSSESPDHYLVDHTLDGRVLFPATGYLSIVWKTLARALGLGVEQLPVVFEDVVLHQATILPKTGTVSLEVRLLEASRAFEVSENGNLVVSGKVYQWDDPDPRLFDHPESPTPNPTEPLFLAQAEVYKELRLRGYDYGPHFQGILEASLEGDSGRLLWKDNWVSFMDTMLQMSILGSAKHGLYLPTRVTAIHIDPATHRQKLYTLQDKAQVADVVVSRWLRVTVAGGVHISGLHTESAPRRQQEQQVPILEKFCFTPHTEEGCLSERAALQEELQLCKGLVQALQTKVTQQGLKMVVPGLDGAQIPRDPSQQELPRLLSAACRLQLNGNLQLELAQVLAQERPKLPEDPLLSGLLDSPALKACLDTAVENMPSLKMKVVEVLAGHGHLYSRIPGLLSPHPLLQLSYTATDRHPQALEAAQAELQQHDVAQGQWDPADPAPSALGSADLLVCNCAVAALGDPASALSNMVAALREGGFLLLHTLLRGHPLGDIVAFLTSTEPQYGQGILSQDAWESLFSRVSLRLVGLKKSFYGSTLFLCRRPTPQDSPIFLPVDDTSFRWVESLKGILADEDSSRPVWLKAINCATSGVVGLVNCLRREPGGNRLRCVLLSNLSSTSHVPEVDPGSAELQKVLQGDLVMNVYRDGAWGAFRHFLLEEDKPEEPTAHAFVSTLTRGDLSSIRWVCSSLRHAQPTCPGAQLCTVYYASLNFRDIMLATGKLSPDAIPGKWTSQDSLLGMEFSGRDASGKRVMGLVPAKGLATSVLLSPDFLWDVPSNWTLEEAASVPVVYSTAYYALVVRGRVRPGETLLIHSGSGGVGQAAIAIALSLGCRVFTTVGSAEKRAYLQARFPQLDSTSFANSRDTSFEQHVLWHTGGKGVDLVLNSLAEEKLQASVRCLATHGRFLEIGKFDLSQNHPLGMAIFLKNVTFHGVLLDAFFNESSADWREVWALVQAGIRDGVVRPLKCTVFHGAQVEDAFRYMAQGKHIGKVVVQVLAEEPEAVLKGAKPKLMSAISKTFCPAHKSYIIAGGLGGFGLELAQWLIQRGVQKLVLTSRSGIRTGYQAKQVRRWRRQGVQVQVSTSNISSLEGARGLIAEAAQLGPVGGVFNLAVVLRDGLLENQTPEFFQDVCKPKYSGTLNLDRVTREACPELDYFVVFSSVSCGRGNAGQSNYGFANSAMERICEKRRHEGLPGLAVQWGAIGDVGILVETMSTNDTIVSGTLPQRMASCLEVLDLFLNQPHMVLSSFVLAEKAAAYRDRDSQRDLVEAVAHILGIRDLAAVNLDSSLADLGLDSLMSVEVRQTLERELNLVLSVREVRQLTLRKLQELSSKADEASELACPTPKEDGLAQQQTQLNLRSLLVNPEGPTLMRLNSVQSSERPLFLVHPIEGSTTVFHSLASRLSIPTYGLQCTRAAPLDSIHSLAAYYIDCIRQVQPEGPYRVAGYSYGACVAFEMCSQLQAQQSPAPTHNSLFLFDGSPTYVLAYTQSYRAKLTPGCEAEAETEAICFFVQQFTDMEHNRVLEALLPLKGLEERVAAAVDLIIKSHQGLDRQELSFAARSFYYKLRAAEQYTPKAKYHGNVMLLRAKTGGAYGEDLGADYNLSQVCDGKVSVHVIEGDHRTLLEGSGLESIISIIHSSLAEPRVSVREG

Cc1cccc(N)c1N
active: [1] 15.4 µM | [3] 33.4 µM | [5] 50 µM | [6] 50 µM | [7] 61.7 µM | [8] 6.92 µM | [9] 50 µM | [12] 50 µM | [14] 64 µM
inactive: [2] | [4] | [10] | [11] | [13] | [15] | [16] | [17]

CC(C)(C)C(O)(CCc1ccc(Cl)cc1)Cn1cncn1 (stereo unspecified)
active: [1] 0.121 µM | [3] 3.08 µM | [4] 88.7 µM | [7] 76.7 µM | [8] 6.47 µM | [13] 3.45 µM
inactive: [2] | [18] | [5] | [6] | [9] | [10] | [12] | [14] | [15] | [16] | [17]

COP(=S)(OC)SCN1C(=O)c2ccccc2C1=O
inactive: [1] | [2] | [3] | [18] | [4] | [5] | [6] | [7] | [9] | [10] | [12] | [13] | [14] | [15] | [16] | [17]
active: [8] 30.9 µM
